Assay outcomes: PubChem, The Scripps Research Institute Molecular Screening Center
UHRF1 binding: human UHRF1 methylated DNA binding inhibitors | Q96T88 | UHRF1 binding to methylated oligo, TR-FRET | inhibition, % at 4.4 µM | actives 0.75% (n = 370,000) | AID 687016; in the data active = inhibition above about 21%;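 note: UHRF1 SRA domain binding a hemimethylated CpG hairpin DNA probe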
Target sequence (Q96T88 whole entry, looked up, the tested form may be a part): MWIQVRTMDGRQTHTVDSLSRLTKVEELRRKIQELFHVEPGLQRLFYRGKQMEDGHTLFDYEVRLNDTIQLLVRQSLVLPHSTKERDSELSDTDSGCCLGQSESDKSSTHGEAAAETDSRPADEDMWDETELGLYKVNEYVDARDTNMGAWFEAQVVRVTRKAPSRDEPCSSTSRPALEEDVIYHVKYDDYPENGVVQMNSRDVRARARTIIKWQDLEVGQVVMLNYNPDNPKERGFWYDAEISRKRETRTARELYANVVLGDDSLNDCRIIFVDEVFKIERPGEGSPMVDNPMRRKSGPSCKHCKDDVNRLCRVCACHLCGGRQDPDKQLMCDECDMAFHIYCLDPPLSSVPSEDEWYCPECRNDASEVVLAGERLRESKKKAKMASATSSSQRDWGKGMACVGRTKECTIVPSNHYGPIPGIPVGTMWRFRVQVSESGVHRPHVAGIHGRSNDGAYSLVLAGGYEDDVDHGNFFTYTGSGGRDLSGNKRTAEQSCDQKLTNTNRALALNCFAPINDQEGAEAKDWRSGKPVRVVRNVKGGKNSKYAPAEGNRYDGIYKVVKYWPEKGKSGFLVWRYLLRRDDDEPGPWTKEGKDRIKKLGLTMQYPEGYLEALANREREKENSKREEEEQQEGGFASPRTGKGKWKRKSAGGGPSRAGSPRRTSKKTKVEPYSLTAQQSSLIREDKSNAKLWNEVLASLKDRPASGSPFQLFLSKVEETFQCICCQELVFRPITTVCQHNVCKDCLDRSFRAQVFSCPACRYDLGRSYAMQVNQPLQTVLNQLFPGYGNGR
MBD2 inh: inhibitors of human MBD2 binding to methylated oligonucleotide. Q9UBB5. TR-FRET. inhibition, % at 4.4 µM. actives 0.31% (n = 370,000). AID 686964; in the data active = inhibition above about 13%
rCAG binder: molecules binding r(CAG) RNA repeats | actives 1.3% (n = 370,000) | inhibition, % at 3 µM | r(CAG) RNA repeat, TO-PRO-1 dye displacement fluorescence;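 active = inhibition above the plate cutoff, the mean of all test compounds on that plate plus 3 SD, cut at about 35% in these data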;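 note: higher means more dye released from RNA so lower well fluorescence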
ABHD5-PLIN5 inh: blocks binding of human ABHD5 to perilipin-5 | Q00G26+Q8WTS1 | Split G. princeps luciferase complementation, luminescence, 4 h | inhibition, % at 4 µM | actives 0.78% (n = 360,000) | AID 602281;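 active = inhibition above the mean inhibition across every tested compound plus 3 SD, cut at about 22% in these data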
PRMT1 FP inh: blocks human protein arginine methyltransferase 1; Q99873; recombinant PRMT1, activity-based probe fluorescence polarization; inhibition, % at 2.79 µM; actives 1.3% (n = 370,000); AID 652257;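 active = inhibition above about 21% made by adding two undisclosed values, limit read from the data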
LEDGF integ inh: blocks HIV-1 LEDGF/p75-dependent DNA integration; TR-FRET IN-LEDGF/p75 DNA integration, Eu/Cy5; inhibition, % at 3.7 µM; actives 0.64% (n = 370,000); AID 743269;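 active = inhibition above the screen-wide mean plus 3 SD, cut at about 13% in these data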;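 note: signal is the Cy5 over europium emission ratio at 671 and 618 nm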
IN multimer up: activates HIV-1 integrase multimerization in LEDGF counter-screen; shares compounds with LEDGF integ inh; TR-FRET HIV-1 integrase multimerization, biochemical; activation, % at 7.7 µM; actives 17% (n = 2,000); in the data active = activation above about 8.9%
TRFRET interf: counter-screen for LEDGF/p75 integration inhibitors: TR-FRET optical interference. shares compounds with LEDGF integ inh. TR-FRET optical interference counterscreen, HIV-1 IN multimerization. inhibition, % at 7.7 µM. 2,000 tested, under 10 active. AID 1053135;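 active = inhibition above the mean over all tested compounds plus 3 SD, which no compound reached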
IN-LEDGF confirm: confirmation of HIV-1 LEDGF/p75-dependent integration inhibitors. actives 36% (n = 2,000). TR-FRET LEDGF/p75-dependent HIV-1 integration, biochemical. inhibition, % at 3.7 µM. shares compounds with LEDGF integ inh; in the data active = inhibition above about 14%
Numbers stand for hits; 0 = inactive; - = no result given. The list is not random: actives were taken first. Their share in the collection is about 4.1%.

SMILES	UHRF1 binding	MBD2 inh	rCAG binder	ABHD5-PLIN5 inh	PRMT1 FP inh	LEDGF integ inh	IN multimer up	TRFRET interf	IN-LEDGF confirm
O=C(CCCCCN1C(=O)c2ccccc2C1=O)NC1CCCC1	0	0	0	0	0	66	0	0	0
COc1ccc(OC)c(/C=N/NC(=O)CCc2ccc(O)c(O)c2)c1	0	0	0	0	47.7	58.0	0	0	0
Cc1nc(SCc2cccc(F)c2)[nH]c(=O)c1C#N	0	0	0	0	0	0	-	-	-
N#CC1C(=O)Nc2cccnc21 (centres undefined)	0	0	0	0	0	27	0	0	0
O=C(NCc1ccccc1)C1Nc2ccc(OC(F)(F)F)cc2C2C=CCC12 (centres undefined)	0	0	0	0	0	22.1	0	0	0
Cc1ccc(NC(=O)c2ccc(CSc3ccccn3)cc2)c(O)c1	0	0	0	0	0	82	0	0	0
COC(=O)c1cc(C)nc2c1c(C)nn2-c1ccccc1	0	0	0	0	0	0	-	-	-
CCN(CC)C(=O)[C@H]1C[C@@H]2[C@H](C[C@@H](c3ccccc3)[C@H]1C)N(c1ccc(F)cc1)C(=O)N2C/C=C(\C)CCC=C(C)C	0	0	0	-	0	0	-	-	-
CC(C)C[C@@H]1NC(=O)[C@H]2C[C@@]3(C)c4ccccc4N[C@H]3N2C1=O	0	0	0	-	0	0	-	-	-
CCCN(CCC)C(=S)NC(=O)c1ccc(Cl)cc1Cl	0	0	0	0	0	16	0	0	0
CCCOc1cc(N)ccc1C(=O)OCCN(CC)CC	0	0	0	0	0	0	-	-	-
Cc1nc2sc(C(c3ccc(Cl)cc3)N3CCN(C(=O)c4ccco4)CC3)c(O)n2n1 (centres undefined)	0	0	0	0	0	0	-	-	-
O=C1C=C(Nc2cccc(O)c2)CC(c2ccco2)C1 (centres undefined)	0	0	0	0	0	14	0	0	0
CCOc1cc(/C=C2/C(=O)N(c3ccccc3)N=C2C)ccc1OC(=O)c1ccco1	0	0	0	0	0	25	0	0	0
O=C(CCCCCN1C(=O)C2C3C=CC(C3)C2C1=O)Nc1ccc2ncccc2c1 (centres undefined)	0	0	0	-	0	22	0	0	0
O=C(N/N=C\c1c(O)ccc2ccccc12)c1ccc(S(=O)(=O)N2CCCCC2)cc1	0	0	0	0	0	41	0	0	0
O=C(CN1CCOCC1)Nc1nc2ccc(Cl)cc2s1	0	0	0	0	0	0	-	-	-
COc1ccc(-c2cnc3c(NC=O)cc(-c4ccoc4)cn23)cc1OC	0	0	0	0	0	28	0	0	0
NC(=O)c1c(N)[nH]c(C(=O)c2ccccc2)c1-c1ccccc1C(F)(F)F	0	0	-	-	0	0	-	-	-
C[C@H]1Cn2cnc(C(=O)Nc3ccc(CNC(=O)OC(C)(C)C)cc3)c2C(=O)N1	0	0	0	0	0	0	-	-	-
COc1ccc(-c2nnc(SCC(=O)NN=C/C=C\c3ccco3)n2-c2ccc(OC)cc2)cc1	0	0	0	-	0	0	-	-	-
Nc1ccccc1SCC(=O)Nc1ccc(N2CCOCC2)cc1	0	0	0	0	0	17.9	0	0	0
CC(=O)Nc1ccc(Oc2cnccn2)cc1	0	0	0	0	0	29	0	0	0
COc1ccc2[nH]c(=O)c(CN(C(=O)C(C)C)c3ccccc3OC)cc2c1	0	0	0	0	0	19	0	0	0
O=C(Cc1c[nH]c2ccccc12)Nc1ccc(Nc2cccnc2)c(Br)c1	0	0	0	-	0	0	-	-	-
CCc1cc2c(nc1CC)CCCN2S(=O)(=O)c1ccc(C(F)(F)F)cc1	0	0	0	-	0	0	-	-	-
Oc1ccc(/C=N/Nc2ccc(Cl)nn2)c(O)c1O	21.4	0	0	0	57.6	69.7	31.4	0	62.1
